# A selection: hits, their analogues and other compounds. The true share with any hit is near 12%.
# HP1b chromo inh: blocks HP1-beta chromodomain binding to methylated histone tails; AID 540317; Potency, µM (series often up to 114 µM), for the others: top-dose activity change, negative = inhibition, usual class: inhibitors; P83916; AlphaScreen HP1-beta / biotin-H3K9me3 peptide binding; 390,000 tested, 0.56% active; also: nearly all actives have a fitted effect of over 70% in size
# Target sequence (P83916 whole entry, looked up): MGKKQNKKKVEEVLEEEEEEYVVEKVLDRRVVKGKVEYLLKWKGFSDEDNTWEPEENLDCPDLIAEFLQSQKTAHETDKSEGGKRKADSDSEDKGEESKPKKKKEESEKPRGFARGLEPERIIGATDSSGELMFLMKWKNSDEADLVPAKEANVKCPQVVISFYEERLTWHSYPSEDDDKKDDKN
#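 HP1-beta protein (50 nM final) preincubated 30 min at room temperature with biotinylated H3(1-18)K9me3 peptide (50 nM) in PBS pH 7.4, 0.01% Tween-20, then compound added for 30 min. AlphaScreen streptavidin donor/nickel chelate acceptor beads (10 ug/mL final), 30 min dark, luminescence read.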
# Sfp inh: Sfp phosphopantetheinyl transferase inhibition. Biochemical Sfp PPTase activity, qHTS. 310,000 tested, 3.5% active. Q9F4F7. Potency, µM, for the others: largest response in the series, negative = inhibition, most hits filed as inhibitors;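 also: the enzyme is Sfp with the accession as filed and its product quenches rhodamine fluorescence; 0% = enzyme reaction without inhibitor and -100% = no enzyme wells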
#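 Fluorescence-quenching assay: 15 nM Sfp-PPTase preincubated 15 min at room temperature with compound, then 5 uM rhodamine-CoA and 12.5 uM BHQ-2-labelled YbbR peptide added. Fluorescence (ex 525/em 598 nm) read at start and after 30 min; difference gives rate.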
# G9a block: blocks human histone lysine methyltransferase G9a. G9a H3K9 monomethylation, AlphaScreen, 2 h. Q96KQ7. 350,000 tested, 8.8% active. Potency, µM (titrated, usually from 102 µM), for the others: top-dose activity, negative = inhibition, usual class: inhibitors; also: % is scaled to controls: 0 for no effect and ±100 for the full control effect; nearly all actives have a fitted effect of over 75% in size
# Target sequence (Q96KQ7 913-1193 limits assumed): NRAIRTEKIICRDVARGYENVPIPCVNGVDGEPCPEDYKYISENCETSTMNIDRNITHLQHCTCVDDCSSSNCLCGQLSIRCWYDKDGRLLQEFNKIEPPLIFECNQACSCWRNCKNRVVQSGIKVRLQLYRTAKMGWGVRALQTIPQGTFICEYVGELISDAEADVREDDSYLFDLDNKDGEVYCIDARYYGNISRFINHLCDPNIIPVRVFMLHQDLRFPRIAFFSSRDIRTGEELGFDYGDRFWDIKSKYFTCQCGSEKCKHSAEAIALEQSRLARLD
#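 Methyltransferase reactions run at room temperature for 2 h (20 nM enzyme, 500 nM biotin-H3K9 peptide, 20 uM SAM) after a 15 min compound preincubation; product detected by AlphaScreen beads and anti-H3K9me1 antibody.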
# L3MBTL1 block: blocks human L3MBTL1. Q9Y468. Potency, µM (highest dose often 57.1 µM), for the others: at the highest dose activity, negative = inhibition, most hits filed as inhibitors. AID 485360. 230,000 tested, 0.66% active. AlphaScreen L3MBTL1–H3K9me1 peptide binding; also: % is scaled to controls: 0 for no effect and ±100 for the full control effect; nearly all actives have a fitted effect of over 60% in size
#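 AlphaScreen assay: L3MBTL1 (50 nM final) was preincubated 30 min at room temperature with biotinylated H3(1-15)K9me1 peptide (75 nM final), then 30 min with library compounds; streptavidin donor and nickel chelate acceptor beads (10 ug/mL final) added, 30 min dark.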
# JMJD2A Tudor inh: JMJD2A Tudor domain (human) inhibition | O75164 | AlphaScreen JMJD2A-Tudor / H3K4me3 peptide binding | Potency, µM (doses to about 114 µM), inactives show top-dose activity change, negative = inhibition, actives largely listed as inhibitors | 390,000 tested, 4.4% active; also: % is scaled to controls: 0 for no effect and ±100 for the full control effect; nearly all actives have a fitted effect of over 50% in size
# BAZ2B inh: inhibitors of human BAZ2B bromodomain. Q9UIF8. AID 504333. 360,000 tested, 4.4% active. AlphaScreen BAZ2B-H3K14Ac peptide displacement. Potency, µM (highest dose often 114 µM), for the others: at the top dose activity change, negative = inhibition, most hits filed as inhibitors; also: % is scaled to controls: 0 for no effect and ±100 for the full control effect; nearly all actives have a fitted effect of over 60% in size
#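 AlphaScreen displacement of biotin-H3(5-23)K14Ac peptide (50 nM final) from BAZ2B (50 nM final) in PBS pH 7.4, 0.01% Tween-20; complex preformed 30 min RT, then compounds (top 110 uM) 30 min RT, beads 20 min dark.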
# Starred values were filed as active, the others as inactive; u = inconclusive; x = no result shown; ! = not active in a repeat; [ ] = dose if it differs, or a comment. Calls follow the shape of the dose curve; as a rule, active = well fitted curve in the direction sought with a large enough effect; inconclusive = small, poorly fitted or top-dose-only effect, or another doubt; inactive = no such curve, though single readings can be large; an effect the other way counts as inactive or inconclusive. Potency is read from the fitted curve at half-maximal effect.
SMILES,HP1b chromo inh,Sfp inh,G9a block,L3MBTL1 block,JMJD2A Tudor inh,BAZ2B inh
CCCCCCC(=O)N/N=C/c1c(O)n(CCc2ccccc2)c(=O)[nH]c1=O,35%,29%,-3%,-4%,-19%,4%
c1cc(CN2CCC3(CCNCC3)CC2)ccn1,x,0%,-15%[12.7 µM],x,x,x
Cc1ccc(S(=O)(=O)NN)c(C)c1N1CCCC1=O,62%,56µM*,x,56%,-8%[11.4 µM],2%
Clc1cccc(CNCCc2ccc3c(c2)OCO3)c1,u,0%,45µM*,x,28µM*,79µM*
CCCc1cc2c(n1Cc1ccco1)C(C)C1CN(C(=O)c3ccccc3)C(C)(C(=O)OC)C21 (centres undefined),x,32µM*,x,x,x,x
COC(=O)C12CC3=CC(CC3=O)Cc3ccccc3[C@@H]1CNC2=O (some centres undefined),x,25%,x,x,x,x
COc1ccc(N2C(=O)/C(=C/c3ccc(N(C)C)o3)C(=O)NC2=S)cc1,30%,-22%,45µM*,x,-6%,u
C=CCn1c(O)c(C=NCCCOc2ccc(CC)cc2)c(=O)[nH]c1=S,24%,-29%,u,1%,-17%,1%
ClC1=CCC2CN(CCN3CCCCC3)CC2C1 (centres undefined),23%,19%,79µM*,-2%,-8%,5%
Cc1cc(OCc2nn[nH]n2)c2c3c(c(=O)oc2c1)CCC3,37%,17%,-26%,3%,-27%,6%
Cc1cccc(C(O)(C(=O)NNC(=O)CN2CCN(C)CC2)c2cccc(C)c2)c1,11%,5%,71µM*,2%,-9%,-3%
COc1ccccc1CNCc1cc(OC)c(OC)cc1OC,u,13%,3.2µM*,x,2.5µM*,50µM*
C=CCN1C(=O)NC(=O)/C(=C/c2cnc(SC)nc2)C1=O,-49%,32µM*,u,2%,79µM*,4%
CN[C@@H](CC(C)C)C(=O)N[C@@H]1C(=O)N[C@H](CC(N)=O)C(=O)N[C@@H]2C(=O)N[C@H]3C(=O)N[C@H](C(=O)N[C@H](C(=O)O)c4cc(O)cc(O)c4-c4cc3ccc4O)[C@H](O)c3ccc(c(Cl)c3)Oc3cc2cc(c3O[C@H]2O[C@@H](CO)[C@@H](O)[C@@H](O)[C@@H]2O[C@@H]2C[C@](C)(N)[C@H](O)[C@H](C)O2)Oc2ccc(cc2Cl)[C@@H]1O,x,13%,-1%[12.7 µM],x,x,x
COc1ccc(C=C2C(=O)N(C)C(=O)N(C)C2=O)cc1COc1ccc(NC(C)=O)cc1,-3%,40µM*,45µM*,-8%,-17%,u
O=C(CCS(=O)NCc1ccccc1)NCc1ccccc1 (centres undefined),x,89µM*,18µM*,-3%,x,-6%
CNc1ccc2oc(C[C@H]3O[C@]4(CC[C@H]3C)O[C@H]([C@H](C)C(=O)c3ccc[nH]3)[C@H](C)C[C@H]4C)nc2c1C(=O)O,x,-10%,x,x,x,x
O=C1OC(c2ccc([N+](=O)[O-])cc2)=N/C1=C/N1CC2CC(C1)c1cccc(=O)n1C2 (centres undefined),17%,22%,79µM*,x,1%,-23%
Cc1cccc(N2C(=O)NC(=O)/C(=C/c3ccc(-c4ccc(C(=O)O)c(Cl)c4)o3)C2=O)c1,x,45µM*,10µM*,x,x,-14%
CN(C)c1nc(-c2ccccc2)[n+](C)s1,1%,18µM*,3.2µM*,-4%,-18%,1%
COc1ccc(C[C@H]2c3cc(OC)c(OC)cc3CCN2C)cc1OC,x,13%,16%[21.5 µM],x,x,x
CCCCCCC1CC(C)(C(=O)CNc2nncs2)OC1=O (centres undefined),9%,-2%,14µM*,4%,-13%,-32%
COc1cc(/C=C2/C(=O)NC(=O)N(c3ccccc3)C2=O)ccc1O,34%,8.9µM*,35µM*,-10%,-11%,-1%
COc1cc(OC)c(OC)cc1/C=C1\C(=O)NC(=O)N(Cc2ccccc2)C1=O,17%,-14%,u,x,-7%,-28%
CC1(C)CC(CCNCc2ccc3c(c2)OCO3)(Cc2ccccc2)CCO1 (centres undefined),14%,-8%,-2%[12.7 µM],u,-13%,-34%
SMILES,HP1b chromo inh,Sfp inh,G9a block,L3MBTL1 block,JMJD2A Tudor inh,BAZ2B inh
CCCOC(=O)c1cc2c(cn1)[nH]c1ccccc12,x,u,14%[59 µM],x,x,x
Fc1ccccc1CN1CCN(c2ccc(Cl)cc2)CC1,28%,10%,19%[2.33 µM],x,-7%,-1%
Cc1ccc(C(O)(C(=O)NNC(=O)CN2CCN(C)CC2)c2ccc(C)cc2)cc1,17%,-5%,u,-6%,-4%,-37%
c1ccc2sc(C3(N4CCCC4)CCCCC3)cc2c1,x,9%,-4%[59 µM],x,x,x
C[C@@H]1O[C@@H](OC2CC(O)C3(CO)C4C(CCC3(O)C2)C2(O)CCC(C3=CC(=O)OC3)C2(C)C[C@H]4O)[C@H](O)[C@H](O)[C@H]1O (some centres undefined),x,6%,29%[59 µM],x,x,x
CCCCn1c(O)c(/C=C2/C=CC=N2)c(=O)[nH]c1=O,23%,14%,u,-10%,-3%,-15%
C=C[C@]12CN(C)[C@H]3C1[C@@]1(C(=O)Nc4ccccc41)[C@H]1C[C@H]2[C@H]3CO1,x,11%,27%[21.5 µM],x,x,x
CCOP(=S)(OCC)Oc1cc(C)oc(=O)c1Cl,-9%,8.9µM*,8.9µM*,-6%,20µM*,56µM*
CN1C(=O)C(=Cc2ccccc2OCc2ccc(C(=O)O)cc2)C(=O)N(C)C1=O,36%,-28%,u,4%,-11%,2%
C[S+](CC[C@H](N)C(=O)O)C[C@H]1O[C@@H](n2cnc3c(N)ncnc32)[C@H](O)[C@@H]1O (some centres undefined),9%,u,3.5µM*,-1%,13µM*,4%
O=C(c1ccc(F)cc1)N1CCC2(CC1)OCCO2,14%,5%,x,1%,-11%,-6%
CCOC(=O)c1ccc(N2C(=O)c3n[nH]c(-c4cccs4)c3C2c2ccc(Cl)cc2Cl)cc1 (centres undefined),15%,x,-43%[59 µM],x,u,x
O=C1NC(=O)N(CCc2ccc(F)cc2)C(=O)/C1=C/c1cccs1,-4%,25µM*,3.2µM*,x,56µM*,-33%
CN1C(=O)C(=Cc2ccccc2OS(=O)(=O)c2ccccc2)C(=O)N(C)C1=O,51%,35µM*,x,x,-31%,u
C[C@@H]1C[C@H]2OC(=O)C3(CO3)[C@H]2[C@H](O)[C@]2(C)C(=O)C3OC3[C@@H]12 (some centres undefined),x,7%,11%[59 µM],x,x,6%
CC(N)C(O)c1ccc(O)c(O)c1 (centres undefined),x,-23%,u,x,x,x
N#CC(C#N)=Cc1ccc(O)cc1,x,22µM*!,x,x,x,x
CCOC(=O)N1CC(C)N(/[N+]([O-])=N/Oc2ccc([N+](=O)[O-])cc2[N+](=O)[O-])CC1C (centres undefined),-12%,-7%,x,x,89µM*,x
CCOC(=O)c1c(NC(NC(=O)CF)C(Cl)(Cl)Cl)sc2c1CCCC2 (centres undefined),-6%,-23%,45µM*,-7%,40µM*,-36%
CCCCCCOc1ccc(CN2CCN(CC)CC2)cc1,0%,-1%,56µM*,x,-31%,u
Cn1c(O)c(/C=C2\C=Nc3ccccc32)c(=O)n(C)c1=O,16%,22%,u,0%,-5%,-18%
O=C(N/N=C/c1c(O)n(-c2cccc3ccccc23)c(=O)[nH]c1=O)c1ccncc1,34%,2%,6%,u,50µM*,79µM*
O=C(CCN1CCN(CCO)CC1)N1c2ccccc2Sc2ccc(C(F)(F)F)cc21,38%,-4%,u,x,56µM*,-12%
